# Test results: PubChem BioAssay AID1878 (Sanford-Burnham Center for Chemical Genomics, 2009)
# Screen size: about 1,000 compounds; about 200 (20%) were called active. Cut-off read from the data, not from the text of the source: active = inhibition above about 55%; inactive = the rest. The list is a sample of the results. Potency and affinity values are given separately.
# Biological target: Dual specificity protein phosphatase 3 (Homo sapiens) (UniProt P51452)
# Experiment: VHR1 phosphatase inhibitors, biochemical (AID 1878)
# Conditions: recombinant VHR phosphatase, fluorogenic substrate; at 13.3 µM; hits give high values
# Dual specificity protein phosphatase 3 (Homo sapiens), sequence (P51452 whole entry, looked up): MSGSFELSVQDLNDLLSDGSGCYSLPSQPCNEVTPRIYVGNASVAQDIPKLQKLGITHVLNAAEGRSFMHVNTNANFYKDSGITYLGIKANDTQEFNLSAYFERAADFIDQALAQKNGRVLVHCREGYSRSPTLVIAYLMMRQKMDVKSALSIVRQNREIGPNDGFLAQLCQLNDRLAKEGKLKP
row,Compound,inhibition
1,Cc1ccc(-c2nnn3c2nc(NCCc2ccc(S(N)(=O)=O)cc2)c2ccccc23)cc1,98.7% (active)
2,Cc1nn(CC(=O)NCCCN2CCCCC2)c(=O)c2cc(-c3ccccc3)nn12,22.8% (inactive)
3,CCC(N)Cc1c[nH]c2ccccc12 (stereo not given),14.4% (inactive)
4,C[n+]1cccc(C(=O)Nc2ccccc2)c1,13.8% (inactive)
5,C=CCn1c(SCC(=O)c2c(C)[nH]c3ccccc23)nnc1-c1ccncc1,35.6% (inactive)
6,O=C(Nc1ccc2nc3n(c(=O)c2c1)CCCC3)c1ccccc1F,-11.4% (inactive)
7,CCOC(=O)c1c(C)[nH]c(C)c1S(=O)(=O)NC1CCN(C(=O)OCC)CC1,-2% (inactive)
8,COc1ccc(NC(=S)NCCCN2CCCC2=O)c(OC)c1,47.4% (inactive)
9,CN(C)C1(CNCC(O)c2ccccc2)CCCCC1 (stereo not given),6.5% (inactive)
10,COc1ccc(/C=C/C(=O)NC(=S)Nc2cc([N+](=O)[O-])ccc2O)cc1OC,95.7% (active)
11,Cc1cc(C(=O)N/N=C/c2cc([N+](=O)[O-])cc(C)c2O)n[nH]1,76.1% (active)
12,Oc1ccc(/C=N/Nc2ncc(Cl)cc2Cl)cc1,14.3% (inactive)
13,COc1ccccc1N(CC(O)CN1CCC(C)CC1)S(=O)(=O)c1ccccc1 (stereo not given),-7.2% (inactive)
14,COc1ccc(CCC(=O)NNC(=O)Nc2ccc(OC)c(OC)c2)cc1,1.3% (inactive)
15,COc1ccc(C)c(NC(=O)NCCc2cnc[nH]2)c1,7.6% (inactive)
16,COc1cc2c(cc1OC)-c1cc(Nc3cccc(F)c3)nc(=O)n1CC2,14.3% (inactive)
17,O=C1CSC(c2cccc([N+](=O)[O-])c2)N1Cc1ccccc1 (stereo not given),3.2% (inactive)
18,CCN(CC(=O)Nc1ccc2c(c1)OCCO2)C(=O)COc1ccc(C)cc1,7.4% (inactive)
19,CCN1CCN(CC(=O)Nc2nc3ccc(C)cc3s2)CC1,-5.5% (inactive)
20,Cc1nn(C)c(C)c1CCC(=O)N1CCCC(N2CCN(c3ccc(F)cc3)CC2)C1 (stereo not given),-3.3% (inactive)

row,Compound,inhibition
1,CC1CCCCN1CCCNC(=O)CCCN1C(=O)c2cccnc2Sc2ccccc21 (stereo not given),-12.7% (inactive)
2,N=C1/C(=C\c2ccc(-c3ccc(C(=O)O)cc3)o2)C(=O)N=C2SC=C(c3ccccc3)N12,97.1% (active)
3,CCOC(=O)CN(C)Cc1cn[nH]c1-c1ccc2cc(OC)ccc2c1,4% (inactive)
4,Cc1nc2cc(NC(=O)c3ccc(Cl)cc3)ccc2n1C,-9.5% (inactive)
5,O=C(Nc1ccc(Cl)c(Cl)c1)Nc1ccccn1,3.2% (inactive)
6,COc1ccc2c(c1)cc(C(=O)N[C@@H](Cc1ccccc1)C(=O)N[C@@H](C)C(=O)O)n2C,-10.4% (inactive)
7,CCOc1ccc(C2NC(=O)c3ccccc3O2)cc1OC (stereo not given),-17.6% (inactive)
8,c1ccc(CCNC2CCCCCC2)cc1,14.2% (inactive)
9,COc1cc(-c2c(NC(=O)c3ccco3)oc3ccccc3c2=O)cc(OC)c1OC,-9.9% (inactive)
10,CC(=O)Nc1nc(C)c(-c2nc3ccc([N+](=O)[O-])cc3[nH]2)s1,1% (inactive)
11,O=C(CNC(=O)c1ccco1)Nc1ccc(Br)cc1,7% (inactive)
12,COC(=O)c1ccc(COc2ccc(C(C)(C)C)cc2)o1,29.7% (inactive)
13,O=C(N=C1SC2CS(=O)(=O)CC2N1Cc1ccccc1)C1CCCO1 (stereo not given),-9.5% (inactive)
14,Cc1ccc(NC(=O)COc2cccc(-n3cnnn3)c2)cc1[N+](=O)[O-],-11.9% (inactive)
15,CCOC(=O)c1cc(/C(C)=N/OC(=O)c2ccc(C(C)(C)C)cc2)on1,0.2% (inactive)
16,CCc1ccc(/C=C/c2c([N+](=O)[O-])c(=O)n(C)c(=O)n2C)cc1,3.6% (inactive)
17,COc1ccc(NCCC(O)c2ccc(Cl)cc2)cc1 (stereo not given),-2% (inactive)
18,Cc1ccc(S(=O)(=O)N(C)C)cc1NC(=S)N(C)C1CCN(C)CC1,-3.6% (inactive)
19,CC1(C)CC(NS(=O)(=O)c2ccc(C(C)(C)C)cc2)CC(C)(C)N1,6.7% (inactive)
20,O=C(N/N=C/c1ccc([N+](=O)[O-])o1)c1cc2c(ccc3ccccc32)o1,98.8% (active)

row,Compound,inhibition
1,Cn1nc(C(=O)NCCCN2CCCCC2)c2c1-c1ccccc1S(=O)(=O)C2,-6.6% (inactive)
2,CC(C)OCCCNc1ncnc2c1nc1n2CCCC1,-2.4% (inactive)
3,O=C(NC(=S)Nc1ccccn1)c1ccc(-c2ccccc2)cc1,0.9% (inactive)
4,O=C(NC(=S)Nc1ccccc1N1CCCC1)c1ccccc1Br,-1.6% (inactive)
5,COc1ccc(NC(=O)CN(CC(=O)Nc2ccc(OC)cc2)C(C)(C)CO)cc1,10.8% (inactive)
6,O=C(O)CCCN1C(=O)c2ccccc2Sc2ncccc21,2.1% (inactive)
7,Cc1cc(Cl)cc(Cl)c1OCCN1CCCC1,-2.7% (inactive)
8,COc1ccc(NC(=O)CN2C(=O)/C(=C3\SC(=S)N(CCC(=O)O)C3=O)c3ccccc32)cc1,74.7% (active)
9,Cc1csc(NC(=O)CCCC(=O)O)c1-c1nc2ccccc2s1,98.8% (active)
10,Cc1ccccc1-c1nc(CS(=O)(=O)CC(=O)NC2CCCC2)c(C)o1,7.2% (inactive)
11,CC(C)c1ccc(NC(=O)N2CCN(S(=O)(=O)c3ccccc3)CC2)cc1,0% (inactive)
12,CC(C(=O)NCCCc1ccccc1)n1cccc1C(=O)c1ccccc1 (stereo not given),17.1% (inactive)
13,COc1cccc(CNC(=O)CCNS(=O)(=O)c2ccc3c(c2)oc(=O)n3C)c1,-4.6% (inactive)
14,NC(=O)c1ccc(NC(=O)CS(=O)(=O)c2cn(CC(=O)N3CCCCC3)c3ccccc23)cc1,-15.1% (inactive)
15,COc1ccc(-n2nc(C(=O)NCC3CCCO3)c3ccccc3c2=O)cc1 (stereo not given),-4% (inactive)
16,O=C(CSc1nc2ncccc2[nH]1)NCc1ccco1,17.8% (inactive)
17,COc1ccc(Cl)cc1NCCC(O)c1ccc(F)cc1 (stereo not given),-9.5% (inactive)
18,CC1(C)CC(NC(=O)c2cccc(Cl)c2)CC(C)(C)N1,2.3% (inactive)
19,O=S(=O)(Nc1ccc2ccccc2n1)c1ccccc1Cl,3.5% (inactive)
20,CCOC(=O)c1ccc(S(=O)(=O)Nc2ccc(N3CCOCC3)cc2)cc1,-9% (inactive)
